# Reference: PubChem BioAssay (NCI)
# Compounds without any hit were thinned out: in the full panel of roughly 83,000, 20% have a hit.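 Activity criterion: percent growth below 10, measured after cells in 96-well plates were exposed to a single compound concentration for 48 hours.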 Values without a mark were called inactive. Calls of active or inactive are those of the source.
# Tested on: NCI-H23 lung
# Experiment: NCI-60 one-dose screen, 48 h (100 = growth as untreated, 0 = no growth, -100 = all killed)
# Conditions: 10 µM unless noted
row,Compound,growth
1,O=c1oc2ccccc2c(Cl)c1Cl,60.6%
2,O=C1NC(=Nc2ccc(Cl)cc2)S/C1=C\c1cn(-c2ccccc2)nc1-c1ccccc1,93.4%
3,COc1ccccc1NC(=O)N/C(N)=N/c1nc2ccccc2s1,33%
4,Cc1ccc(NS(=O)(=O)c2ccc3c(c2)C2OCCC2C(c2ccc(C(=O)C(C)C)cc2)N3)cc1C (configuration not stated),38.7%
5,N#Cc1c(N)nc2c(C#N)c(NC(=O)c3ccccc3)nn2c1-c1ccccc1,87%
6,COc1cccc(Nc2nccc(Nc3ccc4[nH]ncc4c3)n2)c1,-29.1% (active)
7,C[C@H]1[C@H]2[C@H]3CC[C@@H]4[C@@]5(C)C/C(=C/c6ccco6)C(=O)C(C)(C)[C@@H]5CC[C@@]4(C)[C@]3(C)CC[C@]23CO[C@]1(C)[C@@H](C(=O)/C=C\c1ccco1)C3,99.6%
8,O=C(NCCCNc1cc(-c2cn(-c3ccccc3)nc2-c2cccc(O)c2)ccn1)c1ccccc1,46%
9,COc1ccc(-c2csc(C3=C(O)CN(CCCN4CCCC4=O)C3=N)n2)cc1OC,94.5%
10,CCCCCc1nc2c(c3c1CCCC3)CCCC2,73.4%
11,Clc1cccc(Cl)c1/C=C/c1cc(/C=C/c2c(Cl)cccc2Cl)[nH]n1,43.6%
12,COC(=O)c1c2c(c(C)[n+]([O-])c1C)C(=O)C(NCc1ccc(F)c(Cl)c1)=CC2=O,16.3%
13,Cc1c(C)c2c(c(C)c1OCC(=O)O)CC[C@@](C)(CCC[C@@H](C)CCC[C@@H](C)CCCC(C)C)O2,-30.8% [50 µM] (active)
14,c1c[nH]c(CNC2CCCCC2)c1,97.7%
15,NC(=O)c1ccc[n+](Cc2ccc(Cl)cc2Cl)c1,102%
16,Cc1ccc(Cl)c(NS(=O)(=O)c2ccc(-c3cnc(C4CC4)o3)cc2)c1,36.2%
17,Cc1ccc(-c2cc3c(cc2O)C2CCCCC2(N2CCOCC2)O3)cc1 (configuration not stated),94.8%
18,CC1=C([Se]CC(OC(=O)CC[Se]c2ccccc2)C(=O)NCCCCCC(=O)OCc2ccccc2)C(=O)c2ccccc2C1=O (configuration not stated),10%
19,COc1cc(-c2nn(-c3ccccc3)cc2-c2ccnc(NCCNS(=O)(=O)c3ccc(Cl)cc3)n2)ccc1Cl,47.4%

row,Compound,growth
1,CC1=C(SCCC(=O)OC(C[Se]C2=C(C)C(=O)c3ccccc3C2=O)C(=O)NCCCCCC(=O)OCc2ccccc2)C(=O)c2ccccc2C1=O (configuration not stated),15.2%
2,OC(c1cccc(-n2ccc(C(F)(F)F)n2)c1)c1cnccc1NC1CCCCCC1 (configuration not stated),53.1%
3,O=C(Nc1cccc(Oc2nnc(Cl)c3ccccc23)c1)Nc1ccc(Cl)c(C(F)(F)F)c1,-52.4% (active)
4,Cc1cc(NCCCCNc2ccnc3cc(Cl)ccc23)nc(Nc2ccc(C(=O)N3CCCC3)cc2)n1,81.4%
5,N=C1C(c2nc(-c3ccc(Br)cc3)cs2)=C(O)CN1Cc1cccnc1,81.9%
6,O=C(Nc1cccc(Cl)c1)c1cc(N=Nc2ccc([N+](=O)[O-])cc2Cl)ccc1O,63%
7,Cc1cccc(Cc2cnc(NC(=O)/C=C/c3ccco3)s2)c1,28.2%
8,CNC(=O)NCC1OC(n2cnc3c(NC(=O)Nc4ccccc4)ncnc32)C(O[Si](C)(C)C(C)(C)C)C1CC(=O)N(C)OC (configuration not stated),48.2%
9,CCN1C(=O)N(CC)C2Nn3c(s/c(=C\c4ccc(Cl)cc4Cl)c3=O)=NC21 (configuration not stated),43.1%
10,CCN(CC)CCCCCCNc1cc(OC)c(Cl)c2cccnc12,76.9%
11,c1csc(-c2c3ccc(=[N+]4CCCCC4)cc-3oc3cc(N4CCCCC4)ccc23)c1,-71.3% (active)
12,COc1ccc(NC(=O)c2nc(-c3cc(OC)c(OC)c(OC)c3)n(-c3cccc4ccccc34)n2)cc1OC,45.4%
13,O=C(Cc1ccc(F)c(F)c1)Nc1cc(C2(C(F)(F)F)CC2)nn1Cc1ccccc1,-9.81% (active)
14,N=c1sc(Cc2ccc(Cl)cc2)cn1CC(=O)c1ccc(F)cc1,82.4%
15,COc1ccc(S(=O)(=O)NCCNc2nccc(-c3c(-c4cccc(F)c4)nc4sccn34)n2)cc1,56.3%
16,COc1ccc2c(c1)O/C(=C\c1cccc(OCC(=O)Nc3nc4ccccc4s3)c1)C2=O,-1.91% (active)
17,Cc1c(C(=O)OC(=NC2CCCCC2)NC2CCCCC2)sc2c1c(=O)nc1c(C#N)n[nH]n12,97.3%
18,COc1ccc(-c2nc(SC(C)C)nc(NNC(N)=S)c2C#N)cc1,69.7%
